Sampled rows, rich in hits. Any-hit rate of the full collection: about 6.5%.
MK inhibit = blocks S. pneumoniae mevalonate kinase; purified MK, PK/LDH-coupled NADH absorbance 340 nm; inhibition, % at 10 µM; 65,000 compounds, 0.48% hits;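 active = ranked among the strongest by inhibition in the single 10 µM screen, a fixed top-ranked set picked for dose follow-up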
Spn DPM-DC inh = inhibitors of Streptococcus pneumoniae diphosphomevalonate decarboxylase; purified DPM-DC, PK/LDH coupled NADH fluorescence; calls only at 10 µM; 65,000 compounds, 0.49% hits;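 active = the 320 compounds with the highest percent inhibition in the single-dose primary screen, excluding strongly autofluorescent ones, cut at about 32% in these data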;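 note: kinetic rate of NADH fluorescence loss reporting ADP formed by the decarboxylase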
A340 absorber = compounds absorbing at 340 nm. compound absorbance at 340 nm, fold over control. fold change at 10 µM. AID 708. 65,000 tested, under 10 active;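 active = at 10 µM dose, initial 340 nm absorbance at least 2 fold that of control wells; inactive = change under 2 fold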;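 note: initial absorbance extrapolated from kinetic A340 decline of NADH oxidation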
PMK inhibit = inhibitors of Streptococcus pneumoniae phosphomevalonate kinase | purified PMK, PK/LDH-coupled NADH absorbance 340 nm | inhibition, % at 10 µM | 65,000 compounds, 0.49% hits;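 active = top-ranked compounds by inhibition in the single 10 µM screen, taking a fixed number of the strongest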;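 note: 0% = full reaction with DMSO carrier and 100% = background rate without enzyme reaction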
NADH coupling = inhibition of NAD/NADH coupling enzymes, library profiling | coupled PK/LDH NADH assays, four targets | IC50, µM (highest dose often 10 µM), without a hit: at the top dose inhibition | 65,000 compounds, 0.02% hits | AID 774;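 active = single-dose screening hits from any of four coupled enzyme assays that gave an IC50 when retested across doses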;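 note: the DPM-DC format reads NADH fluorescence rather than 340 nm absorbance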
Autofluor 339 = intrinsic fluorescence of library compounds, ex339/em460 – biochemical, MLSMR library, data from DPM-DC assay, artefact control, profiling panel | compound autofluorescence, ex339/em460 nm, NADH buffer; active compounds read high; 1 = no-compound wells, NADH background | fluorescence fold increase at 10 µM | 65,000 compounds, 5.5% hits | AID 709;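 active = at 10 µM, mean starting fluorescence two-fold or more over control wells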;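 note: signal is the first read of a kinetic run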
The depositor's hits bear a star.

How did NC(=O)c1ccccc1N=Cc1ccccn1 do in these assays?
MK inhibit: 3.0; A340 absorber: 1.03; PMK inhibit: 10.0; NADH coupling: 7.0%; Autofluor 339: 5.05*

Results for CC(C)COC(=O)C1C2C=CC3(CN(C4CCCC4)C(=O)C13)O2 (stereo not drawn) ?
MK inhibit: 3.0; Spn DPM-DC inh: inactive; A340 absorber: 1.02; PMK inhibit: 8.0; NADH coupling: 4.0%; Autofluor 339: 1.11

How did Cc1ccc2c(N)c(C)ccc2c1 do in these assays?
MK inhibit: 9.0; A340 absorber: 1.04; PMK inhibit: 11.0; NADH coupling: 10.0%; Autofluor 339: 3.7*

What do the screens show for `O=C(NCCN1CCOCC1)c1ccc(-c2ccccc2)cc1`?
MK inhibit: 16.0; Spn DPM-DC inh: inactive; A340 absorber: 1.07; PMK inhibit: 0.0; NADH coupling: 5.0%; Autofluor 339: 1.08

How did O=C1Nc2ccc(S(=O)(=O)NCc3ccccn3)c3cccc1c23 do in these assays?
MK inhibit: 1.0; A340 absorber: 1.11; PMK inhibit: 7.0; NADH coupling: 4.0%; Autofluor 339: 3.81*

What do the screens show for `O=C(Nc1ccc(-c2nc3cccnc3s2)cc1)c1ccco1`?
MK inhibit: 0.0; A340 absorber: 1.26; PMK inhibit: 0.0; NADH coupling: 0.0%; Autofluor 339: 2.09*

How did Cc1ccc(C2CC(C(F)(F)F)n3nc(C(=O)NCC4CCCO4)cc3N2)cc1 (stereo not drawn) do in these assays?
MK inhibit: 12.0; Spn DPM-DC inh: inactive; A340 absorber: 1.02; PMK inhibit: 1.0; NADH coupling: 5.0%; Autofluor 339: 1.1

Results for Cc1cc(NC(=O)CSc2ccc3nnc(-c4ccc(F)cc4)n3n2)no1 ?
MK inhibit: 0.0; Spn DPM-DC inh: inactive; A340 absorber: 1.01; PMK inhibit: 13.0; NADH coupling: 7.0%; Autofluor 339: 1.96

Results for CC(C)COC(=O)n1ccc(C(=O)N2CCCCC2)n1 ?
MK inhibit: 4.0; Spn DPM-DC inh: inactive; A340 absorber: 0.99; PMK inhibit: 25.0*; NADH coupling: 11.0%; Autofluor 339: 1.04

What do the screens show for `CC(C)(C)c1csc(NC(=O)c2cccs2)n1`?
MK inhibit: 5.0; Spn DPM-DC inh: inactive; A340 absorber: 1.09; PMK inhibit: 0.0; NADH coupling: 2.0%; Autofluor 339: 1.17

Results for COC(=O)Nc1nnc(-c2ccccc2Cl)s1 ?
MK inhibit: 5.0; Spn DPM-DC inh: inactive; A340 absorber: 1.01; PMK inhibit: 7.0; NADH coupling: 7.0%; Autofluor 339: 2.92*

How did CCOC(=O)CNC(=O)c1cnn2cccnc12 do in these assays?
MK inhibit: 17.0; Spn DPM-DC inh: inactive; A340 absorber: 1.07; PMK inhibit: 4.0; NADH coupling: 13.0%; Autofluor 339: 2.27*

What do the screens show for `CN1C(=O)OC2(C)CCc3ccccc3C12C` (stereo not drawn)?
MK inhibit: 0.0; Spn DPM-DC inh: inactive; A340 absorber: 1; PMK inhibit: 31.0*; NADH coupling: 10.0%; Autofluor 339: 1.07

Results for Cn1nc(CC(=O)Nc2ccc3c(c2)CCC3)c2ccccc2c1=O ?
MK inhibit: 4.0; Spn DPM-DC inh: inactive; A340 absorber: 1; PMK inhibit: 7.0; NADH coupling: 4.0%; Autofluor 339: 1.09

Results for O=C(c1cc2c(ccc3ccccc32)oc1=O)N1CCN(CCO)CC1 ?
MK inhibit: 2.0; A340 absorber: 1.1; PMK inhibit: 5.0; NADH coupling: 4.0%; Autofluor 339: 2.15*

Results for COCc1cc(C)nc(NC2CCCCC2)c1C#N ?
MK inhibit: 1.0; A340 absorber: 1.14; PMK inhibit: 6.0; NADH coupling: 4.0%; Autofluor 339: 3.69*

Results for Cc1cc(N2CCOCC2)nc2ccc(NC(=O)CCC(=O)N3CCC(C)CC3)cc12 ?
MK inhibit: 4.0; A340 absorber: 1.02; PMK inhibit: 10.0; NADH coupling: 7.0%; Autofluor 339: 4.75*

Results for Cc1sc2nc(C(C)Nc3ccccc3N3CCOCC3)[nH]c(=O)c2c1C (stereo not drawn) ?
MK inhibit: 5.0; Spn DPM-DC inh: inactive; A340 absorber: 1.03; PMK inhibit: 11.0; NADH coupling: 9.0%; Autofluor 339: 1.18

Results for Cc1cc(C)c(S(=O)(=O)NCc2cn3c(C)csc3n2)cc1C ?
MK inhibit: 8.0; Spn DPM-DC inh: active; A340 absorber: 1.03; PMK inhibit: 1.0; NADH coupling: 25.0%; Autofluor 339: 1.07

What do the screens show for `CCN1C(=O)c2cccc3c(S(=O)(=O)NCCCN4CCOCC4)ccc1c23`?
MK inhibit: 6.0; Spn DPM-DC inh: inactive; A340 absorber: 1.06; PMK inhibit: 20.0; NADH coupling: 15.0%; Autofluor 339: 3.89*

Results for Cc1ccc(NC(=O)c2cc(N3CCOCC3)nc3ccccc23)cc1 ?
MK inhibit: 12.0; Spn DPM-DC inh: inactive; A340 absorber: 1.03; PMK inhibit: 7.0; NADH coupling: 10.0%; Autofluor 339: 1.55

Results for CCOC(=O)c1ccc(CNC(=O)Cn2nnc(-c3ccc(C)cc3)n2)o1 ?
MK inhibit: 0.0; Spn DPM-DC inh: inactive; A340 absorber: 1.04; PMK inhibit: 10.0; NADH coupling: 3.0%; Autofluor 339: 1.04

What do the screens show for `O=C(Nc1ccc2nsnc2c1)c1cccs1`?
MK inhibit: 8.0; Spn DPM-DC inh: inactive; A340 absorber: 1.04; PMK inhibit: 2.0; NADH coupling: 4.0%; Autofluor 339: 1.32

Results for O=C(Nc1ccc(C(=O)Oc2ccccc2)c(O)c1)c1ccco1 ?
MK inhibit: 10.0; Spn DPM-DC inh: inactive; A340 absorber: 1.15; PMK inhibit: 2.0; NADH coupling: 4.0%; Autofluor 339: 1.2

Results for COc1ccccc1-n1c(N)c(C(=O)NCC2CCCO2)c2nc3ccccc3nc21 (stereo not drawn) ?
MK inhibit: 7.0; A340 absorber: 0.89; PMK inhibit: 15.0; NADH coupling: 11.0%; Autofluor 339: 2.36*

How did Fc1ccc(-c2nn3c(C4COc5ccccc5O4)nnc3s2)cc1 (stereo not drawn) do in these assays?
MK inhibit: 8.0; Spn DPM-DC inh: inactive; A340 absorber: 0.99; PMK inhibit: 6.0; NADH coupling: 5.0%; Autofluor 339: 1.09

How did COC(=O)Nc1c(-c2ccccc2)nc2ccccn12 do in these assays?
MK inhibit: 3.0; A340 absorber: 1.06; PMK inhibit: 0.0; NADH coupling: 2.0%; Autofluor 339: 2.1*

Results for CCOC(=O)CCc1c(C)nc2cc(-c3ccccc3OC)[nH]n2c1=O ?
MK inhibit: 2.0; Spn DPM-DC inh: inactive; A340 absorber: 1.05; PMK inhibit: 4.0; NADH coupling: 8.0%; Autofluor 339: 1.49

How did CCC(C)(C)n1nnnc1C(c1cc2cc(C)ccc2[nH]c1=O)N1CCCC1 (stereo not drawn) do in these assays?
MK inhibit: 15.0; Spn DPM-DC inh: inactive; A340 absorber: 1.03; PMK inhibit: 11.0; NADH coupling: 7.0%; Autofluor 339: 1.42
